STAT3 blocker = IL-6 driven STAT3 reporter inhibitors, primary screen, U3A cells, luciferase, luminescence, MLSCN library; IL-6 STAT3-luciferase reporter; host cell line lacks STAT1; 190,000 compounds, 0.89% hits; inhibition, % at 5.5 µM;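 active = inhibition above the mean inhibition across all screened compounds plus 3 SD, cut at about 44% in these data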
TRAIL sens C8 = viability loss with TRAIL in NB7+C8 cells, primary screen, TRAIL sensitizer project, cell-based, ATPlite luminescence. AID 624354, 2012. 360,000 compounds, 1% hits. inhibition (viability loss, TRAIL sensitization), % at 10 µM;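 active = compounds causing at least 50% loss of cell viability in the single-dose screen, relative to plate controls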
STAT1 blocker = STAT1 signaling inhibitors, primary screen, cell-based, HTS, luciferase reporter; 200,000 compounds, 0.35% hits; NIH 3T3 STAT1-luciferase reporter, IFN-gamma, luminescence; inhibition, % at 5.5 µM;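 active = inhibition above a set limit, the mean inhibition across all tested compounds plus 3 SD, cut at about 34% in these data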
HSF1 inhib = HSF1 inhibitors in luciferase reporter cells, primary screen, cell-based, NIH3T3, luminescence; 300,000 compounds, 0.77% hits; activity change, negative = inhibition, % at 7.5 µM (by protocol); AID 2098, 2009; NIH3T3-HGL HSE-luciferase, MG132-induced, luminescence 8 h; stronger effect = lower value;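 active = more than half of replicate wells show activity change below -50%, luminescence cut by over half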;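 note: luciferase reports HSF-1 transcriptional activity via heat shock element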
PPC-1+TRAIL kill = compounds killing PPC-1 cancer cells with TRAIL present, primary screen, TRAIL potentiator project, ATPLite luminescence, uHTS; AID 1443, 2008; 220,000 compounds, 0.41% hits; PPC-1 cells + TRAIL, ATPLite viability luminescence; cell killing (% activity), % at 4 µM or 5 µM;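 active = cell killing above 50% in the first pass at 4 µM, then a duplicate retest at 5 µM averaging 50% or more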
HSP90 refold inh = HSP90 inhibitors, primary screen, cell lysate, luminescence. Heat shock protein HSP 90 (rabbit reticulocyte lysate; luciferase refolding). Rabbit reticulocyte lysate, luciferase refolding luminescence, 3 h. inhibition, % at 5.6 µM. 290,000 compounds, 0.91% hits. AID 1789, 2009;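 active = inhibition above the screen-wide mean plus 3 SD, computed separately per campaign, cut at about 16% in these data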;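 note: inhibitors lower the luminescence because luciferase stays unfolded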
Numbers stand for hits; n = inactive; x = no result shown; ! = a repeat was not active. Most compounds without a hit are left out; they make up all but 2.4% or so of the library.

SMILES	STAT3 blocker	TRAIL sens C8	STAT1 blocker	HSF1 inhib	PPC-1+TRAIL kill	HSP90 refold inh
Fc1cccc2sc(Nc3nc4cc5c(cc4s3)OCCO5)nc12	n	53	n	n	n	n
COc1ccc(NC(=O)c2[nH]c(C)c(C(C)=O)c2C)cc1	n	n	n	n	n	n
CNC(=S)Nc1ccc(-c2nc3ccc(C)cc3s2)cc1	47	n	n	n	n	n
Cc1ccc(OC2CCN(C(=O)[C@H]3O[C@@H](n4ccc(=O)[nH]c4=O)[C@H](O)[C@@H]3O)CC2)cc1	x	n	x	x	x	x
CCOC(=O)c1nnn2c1nc(Nc1cccc(C(F)(F)F)c1)c1ccccc12	x	59	x	n	n	n
CC(C)(C)OC(=O)NCc1ccc(NC(=O)c2nc[nH]c2C(=O)N[C@@H](Cc2ccccc2)C(=O)OCc2ccccc2)cc1	x	82.6	x	n	n	x
COc1ccc(-c2csc(C(O)c3ccc(F)c(F)c3)n2)cc1 (centres undefined)	x	n	x	x	x	x
c1ccc(Nc2nnc(-c3cccnc3)s2)cc1	x	53	x	n	x	n
COc1ccc(CN2C(=O)c3ccccc3C2=O)cc1C(=O)Nc1ccccc1N1CCOCC1	n	n	n	n	n	n
Cc1ccc(C(C)C)c(OCC(=O)Nc2sc3c(c2C#N)CC(C)(C)NC3(C)C)c1	x	n	x	n	x	n
CCOc1ccc(Br)cc1CNc1ccc2c(c1)OCCO2	n	n	n	-56	n	n
O=c1[nH]c(/C=C/c2ccccc2Cl)nc2ccccc12	x	64	x	n	x	n
COc1ccc2nc(NC(=S)NC(=O)c3ccco3)sc2c1	n	72	n	n	n	n
O=C1NC(c2ccc(Br)cc2)Nc2ccccc21 (centres undefined)	x	n	x	n	x	n
CC(C)(C)c1cc(N2CCOCC2)n2ncc(-c3ccc(Cl)cc3)c2n1	x	n	x	n	x	n
O=C(NCc1ccc2c(c1)OCO2)c1nc(S(=O)(=O)Cc2ccccc2)ncc1Cl	x	n	x	-89	x	n
CCCCC[C@@H](C)N1C[C@H](COCc2ccccc2)Oc2cc(N3CC[C@H](N(C)C)C3)ccc2S1(=O)=O	x	69	x	x	x	x
C[C@H]1CNC(=O)c2c(C(=O)NC3CCN(C(=O)OC(C)(C)C)CC3)ncn21	x	n	x	x	x	x
Nn1c(=O)c2ccccc2n2c(SCc3ccccc3)nnc12	n	n	n	-68.3	n	n
FC(F)(F)c1cnc(-c2cnc(-c3ccncc3)nc2)c(Cl)c1	n	n	n	n	n	n
COCCn1c(=O)[nH]c2cc(C(=O)NC3CCCCCC3)ccc2c1=O	n	n	n	-72	n	n
N#Cc1ccc(NC(=O)Nc2ccc(Cl)cc2)cc1	n	58	n	n	n	n
Cc1cc(NCc2ccccc2)n2ncc(-c3ccccc3)c2n1	x	n	x	n	x	n
O=C(NC(=S)N1CCc2ccccc21)c1ccccc1Cl	x	n	x	n	x	n
COc1ccc(C2C(O)C(c3c[nH]c4ccccc34)=NN2C(=O)CCl)cc1 (centres undefined)	x	96	x	n	x	n
SMILES	STAT3 blocker	TRAIL sens C8	STAT1 blocker	HSF1 inhib	PPC-1+TRAIL kill	HSP90 refold inh
CCCCCCCCN1C(=O)[C@H](CC(=O)NCc2cccc3ccccc23)C[C@@]2(C(=O)OCC)CCCC=C12	x	n	x	x	x	x
Cc1cc(NC(=O)c2ccc3c(c2)C(=O)N(C2CCCCC2)C3=O)no1	n	n	n	n	n	n
O=C(O)CCC(NC(=O)c1ccc(Cl)cc1)C(=O)O (centres undefined)	n	n	n	n	n	n
Cc1c(NS(=O)(=O)c2cc(C(=O)NCCN(C)C)ccc2Cl)c(=O)n(-c2ccccc2)n1C	x	n	x	-74	x	n
NC(=S)N/N=C\c1c2ccccc2cc2ccccc12	n	n	n	x	61	n
O=C1CC(c2ccccc2)Sc2nc3ccccc3n21 (centres undefined)	n	n	n	n	n	n
CC(=O)c1c(C)[nH]c(C2=NNC(=NCc3ccccc3)SC2)c1C	n	n	n	n	n	n
O=C(NCc1cc(C(F)(F)F)ccc1Cl)c1cccc2c1C(=O)c1ccc(N3CCCCC3)cc1S2(=O)=O	x	n	x	x	x	x
COc1ccc(NC(=O)[C@H](C)NS(=O)(=O)c2ccc(NC(C)=O)cc2)cc1Cl	x	n	x	x	x	x
CCOC(=O)c1csc(NC(=O)c2cc(=O)c3ccccc3o2)n1	n	n	n	n	n	n
O=C(CCl)N1CCN(S(=O)(=O)c2ccc3c(c2)CCC3)CC1	x	91	x	x	x	x
CC1(C)N=C(N)N=C(N)N1c1ccc(OCC(=O)N2CCOCC2)cc1	x	75.2	x	x	x	x
Cc1ccccc1NC(=O)c1ccc(CN2CCC(Cc3ccccc3)CC2)cc1	50	n	n	n	n	n
N#Cc1cc2c(nc1SCC(=O)Nc1nccs1)CCCCC2	n	58.5	n	n	66.8	19.7
Nc1c(N(CCC2=CCCCC2)C(=O)COc2ccc(F)cc2Cl)c(=O)[nH]c(=O)n1Cc1ccccc1	x	88	x	x	x	x
Cc1nnsc1C(=O)N/N=C/c1ccc2ccccc2c1O	n	n	n	n	59.7	n
CC(=O)N/N=C/c1c(C)[nH]n(-c2ccccc2)c1=O	n	n	n	n	n	n
CC1CCCN(C(c2ccccc2)c2sc3ncnn3c2O)C1 (centres undefined)	x	n	n	n	n	n
Cc1noc(C)c1-c1ccc(C(=O)Nc2ccc(C(C)C)cc2)c2occc12	x	n	x	x	x	x
COc1cccc(/C=C2/Sc3ccc(C(=O)NCCN4CCCCCC4)cc3NC2=O)c1	x	75	x	n	x	n
Cc1ccc(S(=O)(=O)N2CC3C(=O)C[C@@H](c4ccccc4)N(S(=O)(=O)c4ccccc4Cl)C3CC2c2ccccc2)cc1 (some centres undefined)	x	n	x	x	x	x
NC(=Nc1nc(-c2ccccn2)cc2ccccc12)c1ccccn1	x	n	x	57	x	x
Cc1[nH]cnc1C(=O)N/N=C/c1c(Cl)cccc1Cl	x	59.2	x	n	x	n
Cc1cccc(C(=O)Nc2sc(C)c(-c3ccccc3)c2C#N)c1	n	n	n	n	n	n
COc1ccccc1-n1cnnc1SC(C)C(=O)NCC1CCCO1 (centres undefined)	x	n	x	x	x	x
SMILES	STAT3 blocker	TRAIL sens C8	STAT1 blocker	HSF1 inhib	PPC-1+TRAIL kill	HSP90 refold inh
CCOc1ccc(NCc2cccn2-c2nnc(N3CCC(C(=O)NCCCN4C(C)CCCC4C)CC3)s2)cc1 (centres undefined)	x	n	x	n	x	n
CC(=O)NC(c1ccccc1)c1nc(-c2cc(F)cc(F)c2)cs1 (centres undefined)	x	n	x	x	x	x
CCOc1cc(OCC)cc(C(=O)N2CCC[C@H]2C(=O)N2CCC[C@H]2C(=O)N(C)Cc2ccccc2)c1	x	n	x	x	x	x
Cc1cccc(N(Cc2cc(=O)[nH]c3ccccc23)C(=O)CCl)c1	x	84	x	n	x	n
Cc1cc(C)nc(N2CCCC(C(=O)NC(C)CCc3ccco3)C2)n1 (centres undefined)	n	n	n	n	n	n
Cc1ccc(-n2ncc3c(SCc4cccc(C)c4)ncnc32)cc1	n	n	n	n	n	n

Compound activity (PubChem BioAssay)
